Assay outcomes deposited in PubChem BioAssay by several laboratories.
NR1D1 modulator: modulators of Rev-erb alpha DNA binding, primary screen, biochemical, FITC-DNA, fluorescence polarization, uHTS; Nuclear receptor subfamily 1 group D member 1 (Homo sapiens), P20393; Rev-erbα–FITC-DNA binding, 90 min; activity, % at 10 µM; 0.79% of 370,000 active; AID 1259318, 2017;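 active means activity above about 14%, limit read from the data; passing the limit was not always enough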;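 further: 0% = DMSO wells with 35 nM protein and 100% = DMSO wells with 750 nM protein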
PP5 inh: PP5 phosphatase inhibitors, primary screen, biochemical, fluorescence | 0.18% of 320,000 active | inhibition, % at 6.7 µM | Serine/threonine-protein phosphatase 5 (Homo sapiens), P53041 | AID 1987, 2009 | purified PP5c, OMFP substrate fluorescence;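 active means inhibition above the campaign's mean inhibition across all tested compounds plus 3 SD, cut at about 9.5% in these data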;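 further: 0% = DMSO only and 100% = 100 µM cantharidin control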
PP1 counter: PP1-alpha phosphatase inhibitors, primary screen, counter-screen for PP5 inhibitor project, biochemical, fluorescence, OMFP substrate, single point. Serine/threonine-protein phosphatase PP1-alpha catalytic subunit (Homo sapiens), P62136. purified PP1alpha. inhibition, % at 6.7 µM. 0.9% of 320,000 active;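 active means inhibition above the mean inhibition of all tested compounds plus 3 SD, computed separately for each screening campaign, cut at about 15% in these data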
KLK7 zymogen act: proKLK7 zymogen activators, primary screen, biochemical, fluorescence intensity; AID 652039, 2013; activation, % at 7 µM; 0.9% of 370,000 active; purified proKLK7, EDANS-DABCYL substrate fluorescence; 100% is mature enzyme control, 0% vehicle;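 active means activation above the mean of all tested compounds plus 3 SD, computed per campaign excluding outliers beyond control limits, cut at about 13% in these data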
Target sequence (P49862 whole entry, looked up): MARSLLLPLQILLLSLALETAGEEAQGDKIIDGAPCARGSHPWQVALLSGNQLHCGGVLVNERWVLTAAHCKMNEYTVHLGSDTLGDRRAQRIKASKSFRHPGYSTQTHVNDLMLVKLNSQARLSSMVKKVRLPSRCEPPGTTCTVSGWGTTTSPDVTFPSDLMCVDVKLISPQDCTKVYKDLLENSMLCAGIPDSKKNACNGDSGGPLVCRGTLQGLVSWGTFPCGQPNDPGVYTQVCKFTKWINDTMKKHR
GASC-1 inh: inhibitors of GASC-1 histone demethylase, primary screen, biochemical, fluorescence, DELFIA europium. 0.069% of 330,000 active. AID 2099, 2009. GST-JMJD2C(1-420) H3K9me3 demethylation. inhibition, % at 2.35 µM. Lysine-specific demethylase 4C (Homo sapiens), Q9H3R0;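 active means more than half of a compound's replicate wells show inhibition beyond 50%, single wells judged on their own value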;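 further: signal counts dimethyl H3K9 product captured on neutravidin plate; 0% = median of DMSO wells and 100% = 0.3 times that DMSO median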
Target sequence (Q9H3R0 1-420 limits assumed): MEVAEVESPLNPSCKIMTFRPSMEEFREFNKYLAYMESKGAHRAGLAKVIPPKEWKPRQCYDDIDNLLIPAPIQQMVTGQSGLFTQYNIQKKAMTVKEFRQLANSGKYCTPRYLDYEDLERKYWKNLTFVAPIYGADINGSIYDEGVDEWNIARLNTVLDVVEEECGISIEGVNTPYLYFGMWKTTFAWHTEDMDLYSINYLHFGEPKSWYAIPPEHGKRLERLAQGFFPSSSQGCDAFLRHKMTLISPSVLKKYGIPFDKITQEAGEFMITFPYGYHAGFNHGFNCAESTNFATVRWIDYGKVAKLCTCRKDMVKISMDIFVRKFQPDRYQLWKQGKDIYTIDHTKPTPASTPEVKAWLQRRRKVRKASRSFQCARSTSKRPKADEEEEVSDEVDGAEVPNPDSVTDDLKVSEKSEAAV
PG9 binder: binders of HIV-1 gp120 antibody PG9, primary screen, biochemical, TR-FRET. 0.43% of 360,000 active. HIV-1 gp120 / PG9 antibody interaction. TR-FRET gp120-PG9 antibody binding. inhibition, % at 6.7 µM; in the data active means inhibition above about 8.5%
PG9 bind confirm: binders of anti-gp120 antibody PG9, confirmation, biochemical, TR-FRET; shares compounds with PG9 binder; TR-FRET PG9 antibody binding; inhibition, % at 6.7 µM; 90% of 1,500 active; AID 651571, 2012; in the data active means inhibition above about 9%
PGV04 counter: binders of control antibody PGV04, counter-screen for PG9 antibody binder project, biochemical, TR-FRET, distinct HIV envelope site. 95% of 1,500 active. AID 651604, 2012. TR-FRET PGV04 antibody-gp120 binding. shares compounds with PG9 binder. inhibition, % at 6.7 µM; in the data active means inhibition above about 9.5%
PG9 binder DR: small-molecule binders of antibody PG9, dose response, biochemical, TR-FRET, HIV-1 gp120 antibody | shares compounds with PG9 binder | TR-FRET PG9 antibody-gp120 binding inhibition | IC50, µM | 95 tested, under 10 active | AID 651848, 2012; in the data active means IC50 below about 10 µM
PGV04 DR counter: binders of control antibody PGV04, dose response, counter-screen for PG9 antibody binder project, biochemical, TR-FRET, distinct HIV envelope site; shares compounds with PG9 binder; TR-FRET binding to control antibody PGV04; IC50, µM; 20% of 95 active
PG126 binding DR: binders of control antibody PG126, dose response, counter-screen for PG9 antibody binder project, biochemical, TR-FRET, distinct HIV envelope site; TR-FRET binding to antibody PG126, counterscreen; shares compounds with PG9 binder; IC50, µM; 20% of 95 active
* hit, by the source's call; i = inactive; ? = inconclusive; nt = no result given. An excerpt weighted towards active compounds, which were near 2.8% of everything screened. Unless noted, no stated cut-off is given here; in the data, active means IC50 below about 9 µM; inactive means the rest.

SMILES | NR1D1 modulator | PP5 inh | PP1 counter | KLK7 zymogen act | GASC-1 inh | PG9 binder | PG9 bind confirm | PGV04 counter | others
O=S1(=O)N[C@@H](Cc2ccccc2)COc2cc(NC3CC3)ccc21 | 4 | nt | nt | -1 | nt | 0 | nt | nt
O=C(Nc1nc2ncccn2c1-c1ccccc1)c1ccccc1 | 2 | nt | nt | 7 | nt | nt | nt | nt
O=C(NCc1cccnc1)c1ccccc1NS(=O)(=O)c1ccccc1 | 2 | 1 | -5 | 0 | 7 | 11* | 9.5* | 19*
COc1ccc(/C=C(/C(=O)c2ccc(Cl)cc2Cl)n2cncn2)cc1 | -1 | -1 | 4 | 0 | 10 | 0 | nt | nt
Cc1cc(NC2C3CC4CC(C3)CC2C4)n2nnnc2n1 (stereo not drawn) | 1 | 2 | -2 | 0 | -5 | 24* | 29* | 39*
O=C(CCN1C(=O)/C(=C/c2ccccc2Cl)SC1=S)NNC(=O)c1cccnc1 | 3 | -1 | -2 | 0 | -10 | -1 | nt | nt
N#Cc1c(-c2ccncc2)c2c([nH]c1=S)CCCC2 | -2 | -1 | 1 | 0 | 15 | -1 | nt | nt
Cc1c(N2C(=O)C(=O)/C(=C(/O)c3ccc(Br)cc3)C2c2cccnc2)c(=O)n(-c2ccccc2)n1C (stereo not drawn) | 4 | 0 | -2 | 0 | 14 | 22* | 31* | 38*
O=C(Nc1nc2c(Cl)cccc2s1)c1ccc(Br)o1 | 15 | 3 | 4 | 0 | -3 | 35* | 39* | 43*
CC(=O)c1cccc(N/C=C\c2nnnn2-c2ccc(F)cc2)c1 | -11 | 1 | 1 | 0 | 2 | 17* | 11* | 20*
Cc1ccc(-c2csc(=Nc3cccnc3)n2CCCn2ccnc2)cc1C | -3 | 2 | 3 | 0 | 1 | 0 | nt | nt
COC(=O)[C@]12C[C@H](CC(=O)N3CCCCC3)C(=O)N(CCC3=CCCCC3)C1=C[C@H](C(C)(C)C)O[C@@H]2C | -7 | nt | nt | 1 | nt | 2 | nt | nt
COc1ccc(C=O)cc1Cn1c(=O)n(CCC(=O)NCc2ccco2)c(=O)c2sccc21 | -4 | 0 | -1 | 0 | 5 | 14* | 7 | 17*
COC(=O)c1ccc2c(C(C)c3ccccc3O)c[nH]c2c1 (stereo not drawn) | -2 | nt | nt | 4 | nt | nt | nt | nt
O=C(CSc1ncnc2c1oc1ccccc12)Nc1cccc(C(F)(F)F)c1 | 2 | 3 | 0 | 0 | -8 | -9 | nt | nt
O=C1C(=O)N(Cc2ccncc2)C(c2ccccc2F)/C1=C(\O)c1ccc2c(c1)OCCO2 (stereo not drawn) | 1 | 2 | -1 | 0 | -15 | 16* | 32* | 31* | PG9 binder DR=i;PGV04 DR counter=5.3*;PG126 binding DR=7.8*
N=c1c(C(=O)NCc2ccco2)cc2c(=O)n3ccccc3nc2n1CC1CCCO1 (stereo not drawn) | -16 | 1 | 2 | 9 | 15 | -1 | nt | nt
Cc1ccc(NC(=O)CSc2nc3sc(C)cc3c(=O)n2C)cc1 | 0 | 1 | 0 | 0 | 0 | 17* | 16* | 26*
CC1(C)CC(=O)c2cnc(N3CCc4ccccc43)nc2C1 | -1 | 1 | -2 | 0 | 14 | 1 | nt | nt
CCOc1cc(C2C(C#N)=C(N)OC3=C2C(=O)CC(C)(C)C3)cc([N+](=O)[O-])c1O (stereo not drawn) | 8 | 2 | 1 | 0 | 3 | -3 | nt | nt
COc1ccc(-c2nsc(SCC(=O)Nc3cc(C)on3)n2)cc1 | 13 | 2 | 3 | 1 | 7 | 42* | 41* | 55*
CC(=O)c1ccc(N2CCN(C(=O)c3ccc(-c4ccccc4)cc3)CC2)cc1 | 6 | 3 | 8 | -1 | -7 | 26* | 44* | 54*
Cn1cccc1/C=C1\SC(=S)N(NC(=O)c2ccccc2O)C1=O | 15 | -2 | 1 | 0 | 1 | -1 | nt | nt
CN(C)c1ccc(C(=O)Nc2ccc(S(=O)(=O)Nc3nccs3)cc2)cc1 | 5 | 1 | 1 | 0 | 3 | 26* | 38* | 47*
C=CCn1c(N)c(C(=O)Nc2ccccc2)c2nc3ccccc3nc21 | 1 | 2 | -1 | -5 | -11 | -1 | nt | nt
SMILES | NR1D1 modulator | PP5 inh | PP1 counter | KLK7 zymogen act | GASC-1 inh | PG9 binder | PG9 bind confirm | PGV04 counter | others
Cn1c(/C=C/c2ccc(Cl)cc2)nc2ccccc2c1=O | 13 | 4 | -2 | -11 | -4 | 32* | 4 | 7
C/C(=N\NC(=O)C1COc2ccccc2O1)c1ccc(Cl)s1 (stereo not drawn) | -2 | 4 | 0 | 0 | 11 | 24* | 6 | 8
O=c1c2ccccc2n(Cc2ccccc2)n1[C@@H](Cc1ccccc1)Cn1cc(C2CCCC2)nn1 | 4 | nt | nt | -4 | nt | nt | nt | nt
COCCNC(=O)CSc1cc(-c2ccccc2)c2ccc(OC)cc2n1 | 3 | 3 | 4 | 0 | -4 | 16* | 21* | 26*
Nc1cc(Cl)ccc1C(=O)OCC(=O)NC1CCCCC1 | 3 | -2 | -2 | 0 | -3 | 30* | 29* | 41*
Cc1ccc(NC(=O)c2ccc(CS(=O)(=O)Cc3ccccc3C)o2)cc1C | -4 | nt | nt | 3 | nt | nt | nt | nt
CC(=O)c1sc(Nc2ccccn2)nc1C | 0 | 0 | 0 | -1 | ? | 30* | 38* | 51*
COC(=O)[C@]12CCCCC=C1N(Cc1ccc(OC)cc1)C(=O)[C@@H]2CC(=O)N1CCN(C(=O)c2ccco2)CC1 | -4 | nt | nt | 0 | nt | nt | nt | nt
COc1ccc(C2/C(=C(/O)c3ccc(C)cc3)C(=O)C(=O)N2c2ccccn2)cc1 (stereo not drawn) | 0 | -1 | 5 | 1 | -11 | 4 | nt | nt
